Only some compounds are listed: those with a hit (about 4% of all), similar ones and a draw of the others.
TRHR PAM = allosterically enhances the human TRH receptor. P34981. TRHR cells, fluo-8 calcium fluorescence, EC20 TRH enhancement. enhancement, % at 2 µM. 360,000 compounds, 0.66% hits. AID 493056; in the data active means enhancement above about 30%; further: 0% is about no effect
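TRHR-expressing cells loaded with fluo-8 calcium dye were read kinetically (ex 480/em 530) during compound addition, then stimulated with an EC20 of TRH (10 nM final). Enhancement of the Gq-mediated intracellular calcium response was scored.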
GRP78 ERSR act = induces the endoplasmic reticulum stress response in human glioma cells | U87-MG GRP78 promoter luciferase reporter, 16 h | Potency, µM, for inactives: at the highest dose activation, hits mostly activators | 420,000 compounds, 0.02% hits | AID 602332; active means well fitted activation curve with a large enough effect; further: potency means the concentration at half of the fitted maximal effect; series mostly up to about 76 µM; % of control where 0% means no effect; nearly all actives have a fitted effect of over 35% in size
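Stably transfected U87-MG human glioma cells carrying a GRP78-based luminescent sensor were seeded at 1000 cells/well, pin-dosed with compounds and incubated 16 h. Luciferase reagent was then added, and end-point luminescence was read after 10 min at room temperature.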
D1 antag = blocks dopamine activation of the human D1 receptor | HEK293 TREx D1 cells, calcium flux, dopamine EC80; stronger effect = lower value | P21728 | 360,000 compounds, 3.2% hits | activity change, negative = inhibition, % at 10 µM; in the data active means activity change below about -30%; further: on the % scale 0 is the no-effect control and ±100 the full control effect
Target sequence (P21728 whole entry, looked up): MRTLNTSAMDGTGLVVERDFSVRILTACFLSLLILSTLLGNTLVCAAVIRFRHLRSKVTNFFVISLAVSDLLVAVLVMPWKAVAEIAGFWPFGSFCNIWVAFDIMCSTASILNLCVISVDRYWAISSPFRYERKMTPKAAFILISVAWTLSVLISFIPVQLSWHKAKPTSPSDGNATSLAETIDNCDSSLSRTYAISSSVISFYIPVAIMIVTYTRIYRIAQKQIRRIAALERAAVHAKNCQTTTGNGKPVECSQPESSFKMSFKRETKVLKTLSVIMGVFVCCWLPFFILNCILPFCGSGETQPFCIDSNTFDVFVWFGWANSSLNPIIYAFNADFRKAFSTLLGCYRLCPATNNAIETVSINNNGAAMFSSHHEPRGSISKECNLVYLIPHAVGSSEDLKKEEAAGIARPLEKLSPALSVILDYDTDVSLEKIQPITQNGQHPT
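Kinetic fluorescence of a calcium dye serves as the read-out. D1-expressing Hek293 Trex cells, induced overnight at 30 C, are exposed to compound for 180 s before an EC80 dopamine addition, then read 180 s further.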
D1 ag = agonists of human D1 dopamine receptor; P21728; HEK293 T-REx D1 cells, calcium flux, agonist mode; activation, % at 2 µM; 360,000 compounds, 1% hits; AID 504660; further: 0% is about no effect
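Tetracycline-induced HEK293 TREx D1 cells, force-coupled to calcium signalling, were dye-loaded with a no-wash calcium kit. Compound was pin-added after a 10 s baseline. Fluorescence was read kinetically at 1 cycle/s for 180 s, with calcium rises flagged as agonism.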
TRHR agonist = agonists of human TRH receptor. P34981. TRHR cells, calcium flux fluo-8, FDSS agonist mode. 360,000 compounds, 0.18% hits. activation, % at 2 µM; further: 0% is about no effect
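Read-out: compound-evoked intracellular calcium rise in TRHR cells, fluo-8 dye, kinetic FDSS fluorescence at 1 s/cycle following a 10-cycle baseline. Cells cultured overnight before dye loading (30 min–1.5 h, RT).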
D1 potentiator = enhances dopamine response at the human D1 receptor. P21728. HEK293 TREx D1 cells, calcium flux, dopamine EC20 potentiation. AID 504651. potentiation, % at 10 µM. 360,000 compounds, 0.036% hits; in the data active means potentiation above about 30%; further: 0% is about no effect
* marks the source's active call; other numbers are inactive results; / = not tested or not shown. Unless noted, no stated cut-off is given here; in the data, active means activation above about 30%; inactive means the rest.

SMILES	TRHR PAM	GRP78 ERSR act	D1 antag	D1 ag	TRHR agonist	D1 potentiator
Cc1ccc(NC(=O)c2cc(N3C(=O)C4CC=CCC4C3=O)ccc2N2CCOCC2)cc1Cl (stereo not given)	38.6*	-4.9%	7.4	1.0	1.4	-0.1
Cc1nn(C(C)C(=O)Nc2ccccc2C(F)(F)F)c(=O)c2c1sc1ccccc12 (stereo not given)	-6.3	-4.8%	-47.2*	1.2	-0.4	-2.9
CC(=O)c1ccc2c(c1)N(CCCN(C)C)c1ccccc1S2	/	2.1%	/	/	/	/
O=C(NCCc1ccccc1)C1CCN(c2ncccn2)CC1	0.9	5.4%	-10.8	-0.2	0.3	-1.6
N#Cc1cccc(Nc2ncnc3c2cnn3-c2cccc(Cl)c2)c1	-4.4	0.1%	-48.6*	0.5	0.2	-3.8
COc1ccc(CN2CCOc3c(cc(-c4cccc(OC)n4)cc3OC)C2)c(O)c1	/	-6.7%	/	/	/	/
O=C(COc1ccccc1)Nc1ccc2nc(SCCOc3ccccc3)sc2c1	-0.9	3.5%	-30.6*	6.8	1.6	3.4
COc1ccc2c(c1)-c1nc(-n3ncc(C(=O)NCc4cccc(C)n4)c3C3CC3)ncc1CC2	/	-4.6%	/	/	/	/
CCC1=C(OC(=O)N(CC)CC)N2C(=O)OC(=NCc3ccccc3)[C@]2(C)[C@H]2C1=CC[C@H]1C(=O)N(CC)C(=O)[C@H]12	-6.4	-3.6%	-34.5*	1.1	-0.4	-7.9
COc1cc(C)c(CN2CCOc3ccc(C(O)c4cccnc4)cc3C2)cc1C (stereo not given)	/	-5.3%	/	/	/	/
CCOc1ccc(NC(=O)COc2ccc(C(=O)NCC3CCCO3)cc2OC)cc1 (stereo not given)	4.5	-1.1%	-37.2*	1.6	0.8	12.3
Cc1c(C(=O)Nc2ccc(F)cc2)sc2nc[nH]c(=O)c12	-6.3	-1.6%	-20.3	2.2	0.5	-6.2
O=C(CCC(=O)N1CCSc2ccccc21)NCc1cccc(Br)c1	6.8	-3.1%	1.6	12.2	-0.5	-0.3
Cc1cc(C)c2nc(C(F)(F)F)nc(NCCCN3CCOCC3)c2c1	1.5	0.3%	11.7	5.7	0.2	-4.6
Cc1ccc(C(=O)N/N=C2\CC3CC=CC23)c(C)c1 (stereo not given)	-1.3	1.8%	5.5	-4.7	0.0	-3.2
COc1ccc(N2CCN(CCCNC(=O)c3ccc4nc(Cc5ccccc5)oc4c3)CC2)cc1	5.4	-3.3%	-24.3	27.0	-0.1	-3.2
S=C(NCCCc1ccccc1)NC1CCCCC1	-2.9	6.1%	-1.0	32.5*	2.1	-5.0
C=CCOc1cccc(CNCc2ccncc2)c1	-7.5	-4.3%	-34.9*	12.0	-0.4	-6.8
CS(=O)(=O)N1CCCC(C(=O)Nc2ccc(F)c(F)c2)C1 (stereo not given)	-6.4	1.6%	7.0	1.9	-0.3	6.2
COCCCNC(=O)c1cc(S(=O)(=O)N2CCOCC2)ccc1SCc1cccc(OC)c1OC	0.2	-4.2%	25.2	0.9	0.2	0.5
COc1cc(-c2noc(C)c2C(=O)NCCCn2ccnc2)cc(OC)c1OC	/	-2.0%	/	/	/	/
O=C(NCc1ccco1)C1CCCCN1S(=O)(=O)c1ccc(F)cc1 (stereo not given)	2.6	-5.0%	-38.7*	-0.2	0.8	-6.2
